Source: PubChem BioAssay AID720631 (The Scripps Research Institute Molecular Screening Center, 2013)
The other results are listed elsewhere or left out. Activity calls are given as the source filed them.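 How the source made its calls: active means inhibition above the mean of compounds lying within the control limits plus 3 SD (cut at about 16% in these data); inactive means the rest.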

Molecular target: Fibrinogen beta chain (Homo sapiens) (UniProt P02675)
Experiment: Tn6 displacement from DD(E) complex – biochemical, fluorescence polarization, human fibrin, Tn6 probe, confirmation (AID 720631);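 further: 0% = plate median of compound wells and 100% = inhibitor peptide control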
Settings: FP displacement of TRITC-Tn6 peptide from DD(E); at 8.3 µM; stronger effect = higher value

Chain of Fibrinogen beta chain (Homo sapiens) (P02675 whole entry, looked up): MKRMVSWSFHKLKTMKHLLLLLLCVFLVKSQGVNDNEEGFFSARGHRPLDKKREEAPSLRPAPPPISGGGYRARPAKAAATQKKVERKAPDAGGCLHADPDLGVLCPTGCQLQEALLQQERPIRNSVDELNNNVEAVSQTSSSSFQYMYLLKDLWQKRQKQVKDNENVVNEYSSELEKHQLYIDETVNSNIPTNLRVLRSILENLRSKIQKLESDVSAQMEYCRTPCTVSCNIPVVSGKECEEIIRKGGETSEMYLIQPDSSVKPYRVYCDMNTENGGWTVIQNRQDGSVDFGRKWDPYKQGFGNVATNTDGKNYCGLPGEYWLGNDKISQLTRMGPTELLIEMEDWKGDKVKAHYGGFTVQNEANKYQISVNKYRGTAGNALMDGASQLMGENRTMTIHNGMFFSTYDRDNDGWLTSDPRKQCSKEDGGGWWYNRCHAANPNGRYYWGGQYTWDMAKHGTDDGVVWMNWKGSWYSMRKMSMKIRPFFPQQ

Q: Which inhibition does the source give for `Cc1cc(N2CCNC[C@@H]2C)ccc1N1CC[C@H](O)C1` here?
A: 2.65% (inactive)

Q: Which inhibition does the source give for `COc1ccc2c(c1O)-c1cccc3c1[C@@H](C2)N(C)CC3` here?
A: -8.1% (inactive)
